# Results as given in ChEMBL document CHEMBL1961873, “Compounds: GSK PKIS; Assays: Nanosyn kinase panel” (2012).
# Legend:
# [1] = molecular target: High affinity nerve growth factor receptor (Homo sapiens) (UniProt P04629); settings: at 1 µM;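 further: each value is the mean percent inhibition of TRKA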
# [2] = molecular target: BDNF/NT-3 growth factors receptor (Homo sapiens) (UniProt Q16620); settings: at 0.1 µM
# [3] = molecular target: BDNF/NT-3 growth factors receptor (Homo sapiens) (UniProt Q16620); settings: at 1 µM
# [4] = molecular target: NT-3 growth factor receptor (Homo sapiens) (UniProt Q16288); settings: at 0.1 µM
# Chain of NT-3 growth factor receptor (Homo sapiens) (Q16288 32-839 limits assumed): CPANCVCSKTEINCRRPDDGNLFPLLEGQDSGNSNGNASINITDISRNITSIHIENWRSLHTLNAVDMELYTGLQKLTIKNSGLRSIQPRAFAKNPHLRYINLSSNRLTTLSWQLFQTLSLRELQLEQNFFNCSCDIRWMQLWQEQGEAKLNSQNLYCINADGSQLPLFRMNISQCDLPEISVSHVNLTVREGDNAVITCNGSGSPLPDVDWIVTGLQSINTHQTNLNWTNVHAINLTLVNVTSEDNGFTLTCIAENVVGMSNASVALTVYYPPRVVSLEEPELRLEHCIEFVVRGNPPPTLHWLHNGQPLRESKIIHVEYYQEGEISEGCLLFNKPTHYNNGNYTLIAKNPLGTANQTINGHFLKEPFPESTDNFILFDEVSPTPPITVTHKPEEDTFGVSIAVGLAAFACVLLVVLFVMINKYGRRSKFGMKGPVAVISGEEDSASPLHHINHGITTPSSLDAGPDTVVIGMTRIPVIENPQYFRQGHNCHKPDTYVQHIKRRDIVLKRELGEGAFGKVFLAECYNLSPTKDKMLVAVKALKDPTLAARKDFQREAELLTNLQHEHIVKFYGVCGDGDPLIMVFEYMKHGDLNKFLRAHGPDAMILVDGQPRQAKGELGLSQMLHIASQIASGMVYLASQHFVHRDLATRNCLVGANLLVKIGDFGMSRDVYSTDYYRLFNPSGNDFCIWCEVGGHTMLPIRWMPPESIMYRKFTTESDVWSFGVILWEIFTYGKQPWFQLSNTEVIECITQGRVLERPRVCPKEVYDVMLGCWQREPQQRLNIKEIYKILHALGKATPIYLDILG
# [5] = molecular target: NT-3 growth factor receptor (Homo sapiens) (UniProt Q16288); settings: at 1 µM
# [6] = molecular target: T1, Tyrosine-protein kinase TXK (Homo sapiens) (UniProt P42681); settings: at 0.1 µM
# T1 sequence (whole entry): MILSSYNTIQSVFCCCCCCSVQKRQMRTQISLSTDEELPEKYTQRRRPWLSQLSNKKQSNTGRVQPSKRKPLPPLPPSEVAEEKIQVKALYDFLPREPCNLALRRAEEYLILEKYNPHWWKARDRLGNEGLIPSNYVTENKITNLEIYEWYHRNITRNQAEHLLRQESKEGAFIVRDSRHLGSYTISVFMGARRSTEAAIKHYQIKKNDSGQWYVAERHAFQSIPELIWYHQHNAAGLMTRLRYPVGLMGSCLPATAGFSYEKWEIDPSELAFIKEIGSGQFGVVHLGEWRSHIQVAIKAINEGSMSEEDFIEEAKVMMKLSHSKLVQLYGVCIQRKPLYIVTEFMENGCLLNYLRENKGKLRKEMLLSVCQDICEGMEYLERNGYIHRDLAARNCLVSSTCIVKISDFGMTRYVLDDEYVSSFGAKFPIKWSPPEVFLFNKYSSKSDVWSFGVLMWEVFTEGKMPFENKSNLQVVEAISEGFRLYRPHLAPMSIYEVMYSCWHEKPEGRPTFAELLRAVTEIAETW
# [7] = molecular target: T1, Tyrosine-protein kinase TXK (Homo sapiens); settings: at 1 µM
# [8] = molecular target: Non-receptor tyrosine-protein kinase TYK2 (Homo sapiens) (UniProt P29597); settings: at 0.1 µM;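 further: each value is a mean of the inhibition readings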
# [9] = molecular target: T2, Dual specificity protein kinase TTK (Homo sapiens) (UniProt P33981); settings: at 1 µM;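 further: reported figures are mean TTK inhibition at 1 µM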
# T2 sequence (whole entry): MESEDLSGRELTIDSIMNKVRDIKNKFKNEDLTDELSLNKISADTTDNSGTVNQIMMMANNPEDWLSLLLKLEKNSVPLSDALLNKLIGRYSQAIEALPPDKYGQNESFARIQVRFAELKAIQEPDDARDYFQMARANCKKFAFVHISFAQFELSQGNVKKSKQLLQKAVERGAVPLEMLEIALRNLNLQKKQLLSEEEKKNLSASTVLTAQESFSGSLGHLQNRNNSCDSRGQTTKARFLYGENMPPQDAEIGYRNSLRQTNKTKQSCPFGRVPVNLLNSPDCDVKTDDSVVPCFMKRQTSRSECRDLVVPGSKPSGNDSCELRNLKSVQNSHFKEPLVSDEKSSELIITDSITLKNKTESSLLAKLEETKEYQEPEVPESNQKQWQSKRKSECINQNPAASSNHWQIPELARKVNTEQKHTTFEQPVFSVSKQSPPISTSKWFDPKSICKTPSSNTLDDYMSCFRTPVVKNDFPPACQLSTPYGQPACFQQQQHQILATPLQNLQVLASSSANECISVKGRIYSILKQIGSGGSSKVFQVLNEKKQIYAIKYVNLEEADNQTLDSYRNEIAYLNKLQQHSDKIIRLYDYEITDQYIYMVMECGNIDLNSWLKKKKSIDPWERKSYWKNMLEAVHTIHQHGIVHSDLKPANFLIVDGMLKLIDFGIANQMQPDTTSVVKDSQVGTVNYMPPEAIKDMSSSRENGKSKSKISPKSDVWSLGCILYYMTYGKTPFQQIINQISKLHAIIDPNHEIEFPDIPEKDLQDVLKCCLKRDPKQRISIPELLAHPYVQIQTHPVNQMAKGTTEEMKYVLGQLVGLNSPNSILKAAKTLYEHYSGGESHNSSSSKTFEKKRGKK
# [10] = molecular target: T3, Aurora kinase A (Homo sapiens) (UniProt O14965); settings: at 0.1 µM
# T3 sequence (whole entry): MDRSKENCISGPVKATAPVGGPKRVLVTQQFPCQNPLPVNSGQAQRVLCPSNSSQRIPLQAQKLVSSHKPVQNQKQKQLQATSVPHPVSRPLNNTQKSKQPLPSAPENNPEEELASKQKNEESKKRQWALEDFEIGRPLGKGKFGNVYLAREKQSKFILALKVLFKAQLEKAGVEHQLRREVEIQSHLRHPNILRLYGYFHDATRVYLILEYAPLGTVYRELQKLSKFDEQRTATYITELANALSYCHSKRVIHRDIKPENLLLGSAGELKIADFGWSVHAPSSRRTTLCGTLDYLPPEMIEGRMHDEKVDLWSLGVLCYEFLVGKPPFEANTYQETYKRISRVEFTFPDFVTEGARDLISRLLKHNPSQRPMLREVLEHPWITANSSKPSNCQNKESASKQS
# [11] = molecular target: T3, Aurora kinase A (Homo sapiens); settings: at 1 µM
# [12] = molecular target: Aurora kinase B (Homo sapiens) (UniProt Q96GD4); settings: at 0.1 µM
# Chain of Aurora kinase B (Homo sapiens) (Q96GD4 whole entry): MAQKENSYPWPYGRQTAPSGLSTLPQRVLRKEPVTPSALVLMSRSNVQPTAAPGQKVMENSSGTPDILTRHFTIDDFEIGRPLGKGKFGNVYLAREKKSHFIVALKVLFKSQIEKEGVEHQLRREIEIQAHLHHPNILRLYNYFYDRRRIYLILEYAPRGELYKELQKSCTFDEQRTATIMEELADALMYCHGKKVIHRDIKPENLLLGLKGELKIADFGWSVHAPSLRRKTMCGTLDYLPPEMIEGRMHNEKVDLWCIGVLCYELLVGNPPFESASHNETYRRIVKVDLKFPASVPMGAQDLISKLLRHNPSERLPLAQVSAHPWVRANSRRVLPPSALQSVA
# [13] = molecular target: Aurora kinase B (Homo sapiens) (UniProt Q96GD4); settings: at 1 µM
# [14] = molecular target: T4, Aurora kinase C (Homo sapiens) (UniProt Q9UQB9); settings: at 0.1 µM
# T4 sequence (whole entry): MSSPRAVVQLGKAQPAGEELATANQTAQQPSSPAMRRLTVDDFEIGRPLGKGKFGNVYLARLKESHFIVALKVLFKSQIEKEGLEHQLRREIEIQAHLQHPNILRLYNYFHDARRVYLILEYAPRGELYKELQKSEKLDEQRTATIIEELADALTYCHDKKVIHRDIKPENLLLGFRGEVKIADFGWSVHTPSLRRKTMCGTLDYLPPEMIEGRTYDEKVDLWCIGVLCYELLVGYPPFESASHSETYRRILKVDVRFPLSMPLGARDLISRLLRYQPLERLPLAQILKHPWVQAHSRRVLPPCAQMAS
# [15] = molecular target: T4, Aurora kinase C (Homo sapiens); settings: at 1 µM
# [16] = molecular target: Serine/threonine-protein kinase 10 (Homo sapiens) (UniProt O94804); settings: at 0.1 µM
# Chain of Serine/threonine-protein kinase 10 (Homo sapiens) (O94804 whole entry, looked up): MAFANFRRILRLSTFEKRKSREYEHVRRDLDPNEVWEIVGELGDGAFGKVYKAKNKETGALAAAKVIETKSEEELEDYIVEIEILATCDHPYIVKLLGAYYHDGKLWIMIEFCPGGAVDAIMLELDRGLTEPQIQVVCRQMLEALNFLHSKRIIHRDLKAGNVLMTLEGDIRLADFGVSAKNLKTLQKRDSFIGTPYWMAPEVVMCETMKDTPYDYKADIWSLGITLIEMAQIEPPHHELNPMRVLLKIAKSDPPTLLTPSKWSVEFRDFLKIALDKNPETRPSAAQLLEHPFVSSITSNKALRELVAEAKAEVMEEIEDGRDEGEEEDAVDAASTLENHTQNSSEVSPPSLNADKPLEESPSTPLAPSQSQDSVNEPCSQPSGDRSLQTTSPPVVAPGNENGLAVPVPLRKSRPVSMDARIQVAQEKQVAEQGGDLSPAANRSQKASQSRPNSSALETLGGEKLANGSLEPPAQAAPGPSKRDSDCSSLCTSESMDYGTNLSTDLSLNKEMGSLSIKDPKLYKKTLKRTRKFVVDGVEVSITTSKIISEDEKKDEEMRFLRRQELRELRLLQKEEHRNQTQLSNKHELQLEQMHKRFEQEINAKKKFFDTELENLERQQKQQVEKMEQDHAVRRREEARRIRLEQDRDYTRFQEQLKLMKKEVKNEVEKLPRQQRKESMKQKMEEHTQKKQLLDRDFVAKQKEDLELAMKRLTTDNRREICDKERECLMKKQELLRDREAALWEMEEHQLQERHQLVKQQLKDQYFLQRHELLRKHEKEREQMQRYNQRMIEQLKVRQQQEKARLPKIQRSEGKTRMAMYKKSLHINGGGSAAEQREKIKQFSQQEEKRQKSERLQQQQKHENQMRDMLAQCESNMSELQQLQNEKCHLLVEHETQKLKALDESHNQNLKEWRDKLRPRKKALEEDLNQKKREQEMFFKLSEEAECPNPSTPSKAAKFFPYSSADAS
# [17] = molecular target: Serine/threonine-protein kinase 10 (Homo sapiens) (UniProt O94804); settings: at 1 µM
# [18] = molecular target: T5, Mitogen-activated protein kinase kinase kinase kinase 2 (Homo sapiens) (UniProt Q12851); settings: at 0.1 µM
# T5 sequence (whole entry): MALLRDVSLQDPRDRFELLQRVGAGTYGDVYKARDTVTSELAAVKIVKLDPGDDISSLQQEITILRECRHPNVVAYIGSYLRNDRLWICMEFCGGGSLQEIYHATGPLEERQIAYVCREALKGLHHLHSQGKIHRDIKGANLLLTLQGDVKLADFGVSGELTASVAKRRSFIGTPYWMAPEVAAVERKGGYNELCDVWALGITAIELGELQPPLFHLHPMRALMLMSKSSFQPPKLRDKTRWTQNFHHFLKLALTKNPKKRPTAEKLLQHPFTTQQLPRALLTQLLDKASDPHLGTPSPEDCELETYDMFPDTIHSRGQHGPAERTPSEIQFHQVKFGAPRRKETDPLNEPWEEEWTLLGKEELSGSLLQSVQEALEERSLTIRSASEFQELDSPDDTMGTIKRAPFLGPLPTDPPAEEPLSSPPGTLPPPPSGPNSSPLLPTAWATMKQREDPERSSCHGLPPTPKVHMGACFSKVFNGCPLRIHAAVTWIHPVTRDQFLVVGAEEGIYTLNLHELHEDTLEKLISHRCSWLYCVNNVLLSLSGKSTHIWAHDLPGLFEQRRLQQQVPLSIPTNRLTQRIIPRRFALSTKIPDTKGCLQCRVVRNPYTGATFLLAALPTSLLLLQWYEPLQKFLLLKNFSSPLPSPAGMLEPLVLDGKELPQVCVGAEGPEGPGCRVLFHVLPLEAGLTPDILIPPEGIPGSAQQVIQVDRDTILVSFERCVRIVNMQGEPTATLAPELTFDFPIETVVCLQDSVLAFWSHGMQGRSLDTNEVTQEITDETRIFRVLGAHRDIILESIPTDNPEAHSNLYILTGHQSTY
# [19] = molecular target: T5, Mitogen-activated protein kinase kinase kinase kinase 2 (Homo sapiens); settings: at 1 µM
# [20] = molecular target: Mitogen-activated protein kinase kinase kinase kinase 4 (Homo sapiens) (UniProt O95819); settings: at 0.1 µM
# Chain of Mitogen-activated protein kinase kinase kinase kinase 4 (Homo sapiens) (O95819 2-1239 limits assumed): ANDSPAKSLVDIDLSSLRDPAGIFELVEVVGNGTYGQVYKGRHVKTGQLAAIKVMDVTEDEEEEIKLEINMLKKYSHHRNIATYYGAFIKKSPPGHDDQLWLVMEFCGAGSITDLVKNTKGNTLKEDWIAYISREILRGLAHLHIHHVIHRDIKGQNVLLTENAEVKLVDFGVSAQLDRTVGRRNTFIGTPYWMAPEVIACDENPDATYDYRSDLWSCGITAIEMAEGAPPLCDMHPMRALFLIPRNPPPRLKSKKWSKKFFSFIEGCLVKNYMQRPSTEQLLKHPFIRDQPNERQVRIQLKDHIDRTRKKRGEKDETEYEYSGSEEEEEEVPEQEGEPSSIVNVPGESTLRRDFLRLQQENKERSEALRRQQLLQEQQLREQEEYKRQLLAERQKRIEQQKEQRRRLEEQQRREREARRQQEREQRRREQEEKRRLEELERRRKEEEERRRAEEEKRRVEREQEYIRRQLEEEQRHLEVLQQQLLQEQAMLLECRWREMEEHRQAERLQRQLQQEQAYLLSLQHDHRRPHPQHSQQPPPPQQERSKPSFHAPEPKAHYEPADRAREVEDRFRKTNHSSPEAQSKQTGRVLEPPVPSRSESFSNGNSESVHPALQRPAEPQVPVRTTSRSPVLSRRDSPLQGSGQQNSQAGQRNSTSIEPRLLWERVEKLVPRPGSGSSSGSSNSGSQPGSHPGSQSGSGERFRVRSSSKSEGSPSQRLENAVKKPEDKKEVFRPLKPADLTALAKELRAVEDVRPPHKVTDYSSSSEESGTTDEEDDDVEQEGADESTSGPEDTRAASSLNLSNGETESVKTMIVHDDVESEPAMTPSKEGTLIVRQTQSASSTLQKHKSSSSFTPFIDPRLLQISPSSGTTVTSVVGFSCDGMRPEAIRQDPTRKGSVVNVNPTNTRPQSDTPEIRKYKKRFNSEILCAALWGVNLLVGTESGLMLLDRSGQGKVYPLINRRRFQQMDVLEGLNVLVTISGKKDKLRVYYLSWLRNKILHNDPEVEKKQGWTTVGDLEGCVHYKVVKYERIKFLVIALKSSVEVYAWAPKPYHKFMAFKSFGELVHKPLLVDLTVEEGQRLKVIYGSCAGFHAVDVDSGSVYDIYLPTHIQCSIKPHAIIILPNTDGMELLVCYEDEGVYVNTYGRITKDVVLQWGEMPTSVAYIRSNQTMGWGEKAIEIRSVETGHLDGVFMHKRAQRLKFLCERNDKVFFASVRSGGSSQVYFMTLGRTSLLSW
# Chain of BDNF/NT-3 growth factors receptor (Homo sapiens) (Q16620 32-822 limits assumed): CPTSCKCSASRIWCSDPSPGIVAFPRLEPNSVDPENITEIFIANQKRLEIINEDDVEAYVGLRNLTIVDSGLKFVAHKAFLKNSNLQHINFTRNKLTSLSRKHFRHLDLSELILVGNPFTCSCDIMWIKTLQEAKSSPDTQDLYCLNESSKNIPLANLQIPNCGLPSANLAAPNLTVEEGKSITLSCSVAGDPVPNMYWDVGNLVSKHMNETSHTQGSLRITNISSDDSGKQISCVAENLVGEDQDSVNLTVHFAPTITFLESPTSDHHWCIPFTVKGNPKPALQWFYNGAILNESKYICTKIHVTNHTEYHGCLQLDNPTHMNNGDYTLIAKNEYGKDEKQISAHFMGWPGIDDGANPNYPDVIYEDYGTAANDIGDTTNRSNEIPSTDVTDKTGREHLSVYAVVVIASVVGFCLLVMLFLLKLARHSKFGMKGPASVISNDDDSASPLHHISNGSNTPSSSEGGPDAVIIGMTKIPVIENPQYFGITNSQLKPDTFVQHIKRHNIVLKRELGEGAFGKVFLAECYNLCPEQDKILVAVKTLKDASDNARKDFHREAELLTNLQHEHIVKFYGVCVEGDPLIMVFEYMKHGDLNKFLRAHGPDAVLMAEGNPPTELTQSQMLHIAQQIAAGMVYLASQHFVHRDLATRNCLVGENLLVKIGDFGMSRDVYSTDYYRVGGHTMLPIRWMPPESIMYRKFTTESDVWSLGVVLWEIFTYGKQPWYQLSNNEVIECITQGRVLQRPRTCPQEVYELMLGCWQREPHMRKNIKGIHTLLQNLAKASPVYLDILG
# Chain of High affinity nerve growth factor receptor (Homo sapiens) (P04629 33-796 limits assumed): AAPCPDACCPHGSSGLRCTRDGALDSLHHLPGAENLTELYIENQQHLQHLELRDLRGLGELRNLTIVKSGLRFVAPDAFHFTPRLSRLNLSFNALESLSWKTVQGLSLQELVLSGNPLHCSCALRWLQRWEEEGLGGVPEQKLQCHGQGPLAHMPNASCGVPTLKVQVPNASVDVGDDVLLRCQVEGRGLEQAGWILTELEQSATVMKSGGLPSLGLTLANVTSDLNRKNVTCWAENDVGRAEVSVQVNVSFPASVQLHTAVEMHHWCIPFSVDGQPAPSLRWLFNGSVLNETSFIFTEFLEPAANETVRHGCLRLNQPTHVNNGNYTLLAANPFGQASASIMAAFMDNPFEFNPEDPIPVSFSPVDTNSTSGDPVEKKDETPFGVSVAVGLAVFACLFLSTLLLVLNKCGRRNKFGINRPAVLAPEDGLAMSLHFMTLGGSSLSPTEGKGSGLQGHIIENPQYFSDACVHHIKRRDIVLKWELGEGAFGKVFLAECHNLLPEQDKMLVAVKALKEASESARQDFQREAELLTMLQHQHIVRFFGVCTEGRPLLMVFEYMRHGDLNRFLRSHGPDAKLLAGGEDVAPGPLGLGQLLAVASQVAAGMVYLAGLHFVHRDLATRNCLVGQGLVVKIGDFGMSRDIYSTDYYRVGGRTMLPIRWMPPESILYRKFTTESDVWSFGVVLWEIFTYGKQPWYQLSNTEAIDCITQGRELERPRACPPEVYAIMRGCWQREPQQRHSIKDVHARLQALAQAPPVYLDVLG
Structure (SMILES),inhibition [1] [%],inhibition [2] [%],inhibition [3] [%],inhibition [4] [%],inhibition [5] [%],inhibition [6] [%],inhibition [7] [%],inhibition [8] [%],inhibition [9] [%],inhibition [10] [%],inhibition [11] [%],inhibition [12] [%],inhibition [13] [%],inhibition [14] [%],inhibition [15] [%],inhibition [16] [%],inhibition [17] [%],inhibition [18] [%],inhibition [19] [%],inhibition [20] [%]
NCc1ccc(-n2c(-c3nonc3N)nc3cnccc32)cc1,2.81,3.11,1.99,3.14,2.31,1.78,3.57,-7.21,10.1,3.62,8.79,3.64,12.4,3.83,18.8,8.16,24.2,3.62,18.2,10.1
Cc1ccc(C(=O)NC(C)C)cc1-c1ccc(C(=O)NCC2CC2)cc1,0.4,-1.41,0.73,0.1,1.79,-1.45,-1.03,1.94,-5.81,-3.2,-2.53,-0.47,2.24,-0.96,1.27,-2.21,-5.65,-0.39,1.59,-2.82
Fc1ccc(-c2ncn(C3CCNCC3)c2-c2ccnc(Oc3ccc4c(c3)OCO4)n2)cc1,4.38,5.44,5.76,4.02,7.26,0.33,3.68,-2.53,9.25,4.04,2.71,5.39,7.86,7.07,11.4,8.13,7.17,1.35,9.73,2.42
O=C1Nc2ccccc2/C1=C/Nc1ccc(-n2cncn2)cc1,44.2,11.7,56.5,12.5,58.4,3.04,5.07,-4.51,47.9,4.13,36.3,6.72,27.7,3.93,44.8,4.16,12.6,2.9,12.6,18.5
COc1cc(Nc2ncc3c(C)nc(-c4cccc(Oc5ccccc5)c4)n3n2)cc(OC)c1OC,1.05,0.27,1.55,1.86,2.38,2.38,4.09,-0.63,14.8,2.19,44.4,2,15.8,1.04,30.1,1.18,1.99,1.28,4.18,1.36
O=C(Nc1ccc(Oc2ccc3[nH]c(NC(=O)c4ccccc4)nc3c2)cc1)Nc1cc(C(F)(F)F)ccc1F,52.2,5.11,35.1,8.01,41,3.06,6.27,-4.63,19.2,1.31,12.4,0.59,13.9,3.42,40.8,12.8,50.2,1.6,19,3.95
CN(c1ccc(NC(=O)Nc2c(Cl)cccc2Cl)cc1)c1ccnc(Nc2cccc(CS(C)(=O)=O)c2)n1,68.7,30.1,55.4,31.7,88.6,9.28,21.1,-2.98,19.4,73.9,97.6,76.4,84.2,,104,90.8,86.5,11.5,32.9,34.3
COc1ccc2cc(-c3c(-c4ccncc4)nc(-c4ccc([S+](C)[O-])cc4C)n3C)ccc2c1 (stereo not drawn),-0.68,-0.26,-0.8,-0.79,1.56,0.29,1.25,-1.86,1.61,-0.61,4.24,2.96,6.06,-0.11,2.95,52.4,97.3,-0.16,0.1,1.21
Fc1ccc(-c2ncn(C3CCNCC3)c2-c2ccnc(Oc3ccc(Oc4ccccc4)cc3)n2)cc1,5.66,2.54,2.27,2.44,1.66,8.91,5.95,-1.07,7.56,2.89,0.96,4.04,3.66,0.06,0.55,5.52,6.96,2.54,9.5,4.44
CCc1nccc2c1nc(-c1nonc1N)n2CC,,3.6,-1.57,0.15,-0.85,3.63,7.06,1.46,2.94,2.35,11.2,1.28,5.03,0.67,5.21,-0.01,3.09,2.12,2.26,2.56
NC(=O)Cc1ccccc1Oc1nccc(-c2c(-c3ccc(F)cc3)ncn2C2CCNCC2)n1,1.31,0.02,0.58,0.22,0.96,3.01,4.27,-1.14,7.71,1.9,0.49,2.8,1.02,-0.43,8.16,3.78,5.45,0.65,3.36,5.19
